CYP2C19 act: increases human CYP2C19 enzyme activity; recombinant CYP2C19, luciferin-H EGE luminescence; active compounds read high; 0 = fully inhibited enzyme, 1 = untreated enzyme; P33261; activation factor at 5 µM; 96,000 tested, under 10 active;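 active = activation factor of at least 2 at 5 µM in the primary screen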
CYP2C9 inh: human CYP2C9 inhibition; P11712; inhibition, % at 5 µM; CYP2C9 Supersomes, luciferin-H conversion, luminescence; AID 777; 96,000 tested, 20% active;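 active = blocking of liver enzyme CYP2C9 beyond about 50% at 5 µM, limit read from the data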
Target sequence (P11712 whole entry, looked up): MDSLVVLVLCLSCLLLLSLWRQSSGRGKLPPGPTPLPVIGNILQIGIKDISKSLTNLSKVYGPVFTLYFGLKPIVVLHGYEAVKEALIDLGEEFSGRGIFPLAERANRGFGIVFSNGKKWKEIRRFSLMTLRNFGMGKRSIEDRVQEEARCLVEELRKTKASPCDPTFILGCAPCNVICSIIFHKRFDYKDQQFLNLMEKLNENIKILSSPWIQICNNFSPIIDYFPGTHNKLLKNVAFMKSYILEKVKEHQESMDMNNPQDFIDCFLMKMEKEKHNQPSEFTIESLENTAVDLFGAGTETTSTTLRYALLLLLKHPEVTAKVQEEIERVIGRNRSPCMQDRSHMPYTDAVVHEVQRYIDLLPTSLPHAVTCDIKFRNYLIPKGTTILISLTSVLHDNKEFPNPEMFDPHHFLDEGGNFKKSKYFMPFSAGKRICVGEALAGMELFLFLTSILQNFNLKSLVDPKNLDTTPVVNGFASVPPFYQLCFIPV
Plk1 PBD FP: inhibitors of human Plk1 polo box domain binding; P53350; Plk1 PBD phosphopeptide binding, fluorescence polarization; inhibition, %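 (tested at about 20 µM)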; 97,000 tested, 0.13% active; AID 693; in the data active = inhibition above about 34%, passing the limit was not always enough
PLK1 inh: blocks human PLK1 kinase activity. recombinant PLK1 kinase, TR-FRET peptide phosphorylation. AID 619. 97,000 tested, 0.53% active. inhibition, % at 10 µM;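 active = inhibition of 50% or more in the single-concentration screen; inactive = inhibition below 50%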
CYP2C9 act: activators of human CYP2C9; 96,000 tested, 1.4% active; recombinant CYP2C9, luciferin-H conversion, luminescence; active compounds read high; factor 1 = untreated enzyme, 0 = blocked; activation factor at 5 µM;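 active = activation factor of 2 or more for CYP2C9 at a 5 µM dose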
CYP2C19 inh: blocks human cytochrome P450 2C19; P33261; CYP2C19 Supersomes, luciferin-H EGE luminescence, 30 min; inhibition, % at 5 µM; 96,000 tested, 21% active;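 active = CYP2C19 inhibition above a set limit at 5 µM in the primary screen, cut at about 50% in these data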
Each line names hits and unclear results; the compound was inactive in the other large screens. Hits are enriched below; roughly 28% of the tested compounds scored in any of these assays.

NC(=O)CCc1c[nH]c2ccccc12	none
COc1ccc(-n2c(SCC(=O)Nc3nccs3)nnc2-c2ccoc2C)cc1	CYP2C9 inh 62, CYP2C19 inh 75
CC1/C(=N/O)CC(c2ccccc2)NC1c1ccccc1 (stereo not drawn)	CYP2C9 inh 51.0, CYP2C19 inh 70.2
Cn1c(O)c(C=NCC2CCNCC2)c(=O)n(C)c1=O	none (no result: CYP2C19 act, CYP2C9 inh, CYP2C9 act, CYP2C19 inh)
CC(=O)Nc1cc(C(F)(F)F)ccc1Oc1cccc(Br)c1	CYP2C9 inh 58.2, CYP2C19 inh 97.5
Cc1noc(C)c1COc1ccc(C(=O)OCc2nnc(-c3ccc(Cl)cc3)o2)cc1	CYP2C9 inh 95.1, CYP2C19 inh 78.7
COc1cc(C2C(C#N)=C(C)NC3=C2C(=O)c2ccccc23)cc(OC)c1OC (stereo not drawn)	CYP2C9 inh 98
O=C(NCC1CCCO1)c1onc(CSc2cccc3ccccc23)c1C(=O)O (stereo not drawn)	CYP2C9 inh 82
N#CC1=C(N)Oc2c(ccc3ccccc23)C1c1cccs1 (stereo not drawn)	CYP2C9 inh 54
O=C(Nc1ccc2c(c1)OCO2)C1CCN(S(=O)(=O)c2cccs2)CC1	none
Cc1cc(C(=O)OCC(=O)N2c3ccccc3CC2C)c(C)o1 (stereo not drawn)	CYP2C19 inh 75
Cc1cc(C)n(C(=O)CNC(=O)CCc2ccccc2)n1	none
CCCCOCCCNC(=O)/C=C/c1ccccc1Cl	none (no result: CYP2C19 act, CYP2C9 inh, CYP2C9 act, CYP2C19 inh)
CCSc1nnc(NC(=O)CSc2nc3c(c(=O)n2-c2ccccc2OC)SCC3)s1	none (no result: CYP2C19 act, CYP2C9 inh, CYP2C9 act, CYP2C19 inh)
COc1ccc(-c2onc3ccc(Cl)cc23)cc1	none
c1ccc(N2CCN(c3nc(NCc4ccco4)c4ccccc4n3)CC2)cc1	CYP2C9 inh 90.9, CYP2C19 inh 96.0
O=C1CC(=C(c2ccccc2)c2ccccc2)C(=O)N1CCCCN1CCN(c2cccc(Cl)c2)CC1	CYP2C9 inh 66
COC(=O)CN(c1c(C)cccc1C)S(C)(=O)=O	CYP2C19 inh 56 (no result: Plk1 PBD FP, PLK1 inh)
CC(=O)Nc1ccc(S(=O)(=O)Nc2ncccn2)cc1	none (no result: Plk1 PBD FP, PLK1 inh)
COc1cccc2c(=O)n(CC(=O)N3CCN(c4ccccc4)CC3)ccc12	none (no result: CYP2C19 act, CYP2C9 inh, CYP2C9 act, CYP2C19 inh)
CNc1cc(-n2nc(C)cc2-c2ccccc2)ncn1	CYP2C19 inh 60.9
Cc1[nH]c2ccc3c(ncn3CCC#N)c2c1C	none
O=S(=O)(NCCSc1nc2ccccc2o1)c1ccccc1	CYP2C9 inh 73, CYP2C19 inh 89
Cc1cccc(-c2nc(CSCC(=O)N3CCN(Cc4ccc5c(c4)OCO5)CC3)c(C)o2)c1	CYP2C19 inh 70 (no result: Plk1 PBD FP, PLK1 inh)
CSCSC1=C(C#N)C(c2ccccc2Cl)C(C(C)=O)=C(C)N1 (stereo not drawn)	CYP2C9 inh 81.8, CYP2C19 inh 84.8
CC1CCc2nn(CC(=O)Nc3ccc(F)cc3F)cc2C1 (stereo not drawn)	none
O=C(O)C1CSC(CCc2ccccc2)N1 (stereo not drawn)	none (no result: Plk1 PBD FP, PLK1 inh)
CCC(=O)Nc1sc2c(c1C(N)=O)CCC2	none
CCOc1ccccc1N1CCN(Cc2ccc(OC)c(OC)c2)CC1	none (no result: Plk1 PBD FP, PLK1 inh)
Cc1ccc(-c2nnc(SCC(=O)Nc3sc(C)c(C)c3C#N)n2C)cc1	none (no result: CYP2C19 act, CYP2C9 inh, CYP2C9 act, CYP2C19 inh)
CC1CCCC(NC(=S)Nc2ccc(SC(F)F)cc2)C1C (stereo not drawn)	CYP2C19 inh 68
CC(CC1C(C#N)=C(N)SC(N)=C1C#N)c1ccccc1 (stereo not drawn)	CYP2C9 inh 98, CYP2C19 inh 92
COc1cc(/C=N/NC(=O)CCc2c(C)n[nH]c2C)cc(OC)c1OC	CYP2C19 inh 55.3
O=C(O/N=C/C1=C(Cl)c2ccccc2CC1)c1ccc(F)cc1	none
N/C(=N\OC(=O)Nc1ccccc1)c1ncc(C(F)(F)F)cc1Cl	none
C=CCn1c(SCC(=O)NC(=O)NCC(C)C)nnc1C1CCCCC1	CYP2C19 inh 55
COC(=O)NCCOc1nc(N(C)C)nc(N(C)C)n1	none
O=C(CN1CCC(NC(=O)c2ccc(F)cc2)CC1)NCc1ccccc1F	none
c1ccc(N2CCN(c3nnnn3-c3ccccc3)CC2)cc1	CYP2C9 inh 93, CYP2C19 inh 100 (no result: Plk1 PBD FP, PLK1 inh)
COc1ccc(Cl)cc1CN1CCN(c2nc(C)cc(C)c2C#N)CC1	CYP2C9 inh 78.7, PLK1 inh 61.9, CYP2C19 inh 92.1
CCc1nc2c(n1O)CCc1nonc1-2	none (no result: Plk1 PBD FP, PLK1 inh)
CC(=O)c1c(C)nn(C(=O)N2CCOCC2)c1C	none (no result: Plk1 PBD FP, PLK1 inh)
CCCCCCCOC1(c2ccccc2)OC(=O)c2ccccc21 (stereo not drawn)	CYP2C9 inh 76, CYP2C19 inh 78
Cc1ccc(N2CC(C(=O)N3CCc4ccccc4C3)CC2=O)cc1 (stereo not drawn)	CYP2C9 inh 66.8
CCOC(=O)N1CCN(S(=O)(=O)c2cccc3nonc23)CC1	CYP2C9 inh 71, CYP2C19 inh 82 (no result: Plk1 PBD FP, PLK1 inh)
Cc1ccc([N+](=O)[O-])cc1NC(=O)CCCOc1ccccc1	CYP2C9 act 2.3
CCOc1ccc(OCC)c(NC(=O)c2[nH]c(C)c(C(C)=O)c2C)c1	none
CCOC(=O)C1CCN(C(c2cc3c(C)ccc(C)c3[nH]c2=O)c2nnnn2C2CCCCC2)CC1 (stereo not drawn)	none
COc1cccc(C2=N/C(=C\N(C)C)C(=O)O2)c1	CYP2C19 inh 62.7
CCOC(=O)CC(NC(=O)c1ccc(C)cc1)c1ccc(C)cc1 (stereo not drawn)	none
COc1ccccc1NC(=O)N(Cc1ccc2c(c1)OCO2)Cc1nc2ccccc2c(=O)[nH]1	none
COc1ccc2[nH]c(=O)c(CN(C(=O)c3ccncc3)C(C)(C)C)cc2c1	none
COc1ccccc1C1/C(=C(/O)c2ccccc2)C(=O)C(=O)N1CC(C)O (stereo not drawn)	none
CCOC(=O)C(CCCOc1ccc(C(C)CC)cc1)C(=O)OCC (stereo not drawn)	CYP2C9 inh 71.3
CC(C)OC(=O)Cn1cnc2ccc(Br)cc2c1=O	CYP2C19 inh 68
CCN(CC(=O)N1CCOCC1)S(=O)(=O)c1ccc(C)cc1	none
COc1ccc(N(C(=O)C(C)C)S(=O)(=O)c2cccs2)cc1	CYP2C9 inh 80, CYP2C19 inh 97
Cc1nc2ncnn2c(C)c1CCC(=O)Nc1ccc(S(=O)(=O)N2CCCCCC2)cc1	CYP2C9 inh 69
COCc1nnc(NS(=O)(=O)c2ccc(C)cc2)s1	CYP2C9 inh 52
COc1ccc2c(Cl)c(C(N)=O)sc2c1	none (no result: Plk1 PBD FP, PLK1 inh)
CCOC(=O)Nc1nnc(-c2ccccc2OC)s1	none (no result: CYP2C19 act, CYP2C9 inh, CYP2C9 act, CYP2C19 inh)
O=[N+]([O-])c1ccccc1C1Nc2cccc3cccc(c23)N1	CYP2C9 inh 69.5, CYP2C19 inh 99.2
CC1CN(S(=O)(=O)c2ccc(Cl)c(C(F)(F)F)c2)CC(C)O1 (stereo not drawn)	CYP2C9 act 2.3
CCC(C)N(C(=O)COC(=O)c1cn(CC)c2nc(C)ccc2c1=O)C1CCS(=O)(=O)C1 (stereo not drawn)	none (no result: Plk1 PBD FP, PLK1 inh)
CCCNc1nc2c(c(=O)[nH]c(=O)n2C)n1CCC(C)C	none
Cc1nn(C(=O)c2ccco2)c(C)c1CN1C(=O)c2ccccc2C1=O	CYP2C9 inh 96

High-throughput results: PubChem BioAssay, several laboratories
